A selection: hits, their analogues and other compounds. The true share with any hit is near 2.9%.
SNCA expr inh: reduces expression of the alpha-synuclein gene; 140,000 compounds, 0.17% hits; HEK-293 SNCA-luciferase knock-in, luminescence, 24 h; AID 1671194; Potency, µM (doses to about 57.2 µM), for the others: at the highest dose activity change, negative = inhibition, actives largely listed as inhibitors;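 note: potency is the fitted concentration of half-maximal effect; plate controls were DMSO cells for no effect and cell-free wells for full effect; nearly all actives have a fitted effect of over 45% in size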
IP6K1 inhibitor: IP6K1 kinase inhibition; 140,000 compounds, 0.81% hits; activity change, % (series mostly up to about 58 µM); Q92551; IP6K1 kinase, ADP-Glo luminescence, 2 h; hits give low values; AID 1645851; in the data active = activity change below about -25%; note: % is set by controls: 0 for no effect and ±100 for the full control effect
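ADP-Glo luminescence measures ADP made by human IP6K1 during a 2 h RT reaction with ATP/IP6 (mix at 1.3 mM/130 uM); top library doses 57.5 and 19.1 uM final.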
SNCA viab count: reduces viability of HEK-293 SNCA reporter cells; HEK-293-SNCA-luc viability, GF-AFC fluorescence, 24 h; 150,000 compounds, 0.12% hits; Potency, µM (top dose mostly 57.1 µM), for the others: top-dose activity change, negative = cytotoxicity, usual class: cytotoxic;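 note: potency is the fitted concentration of half-maximal effect; 0% = DMSO-treated cells and -100% = medium-only wells without cells; nearly all actives have a fitted effect of over 30% in size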
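Cytotoxicity counterscreen: after 24 h compound treatment of genome-edited SNCA-luciferase HEK-293 cells, live-cell protease substrate GF-AFC read by fluorescence after 30 min; activity scaled between DMSO (0%) and medium-only (-100%), curves Hill-fitted.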
KDM5B inh: inhibitors of human KDM5B histone demethylase; 220,000 compounds, 2.6% hits; Potency, µM (top dose mostly 57.7 µM), actives largely listed as inhibitors; KDM5B demethylase, FDH-coupled NADH fluorescence (FDH is formaldehyde dehydrogenase); AID 1347165; Q9UGL1; note: potency is the fitted concentration of half-maximal effect; 0% is about no effect; nearly all actives have a fitted effect of over 70% in size
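qHTS format, multiple compound concentrations. Buffer 50 mM HEPES pH 7.5/0.01% Tween-20; 200 nM KDM5BΔAP final; 10 min compound preincubation; substrate-mix levels 12.5 µM peptide, 25 µM α-KG, 0.25 mM NAD⁺; 30 min RT; ΔRFU.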
Starred values were filed as active, the others as inactive; [ ] = another dose, or the depositor's remark. Unless noted, calls come from the whole dose curve; as a rule, active = well fitted curve in the direction sought with a large enough effect; inconclusive = small, poorly fitted or top-dose-only effect, or another doubt; inactive = no such curve, though single readings can be large; an effect the other way counts as inactive or inconclusive.

For O=C(O)C(=O)N1C[C@@H]2C[C@H](C1)c1ccc(NS(=O)(=O)c3ccccc3)c(=O)n1C2 the results were SNCA expr inh 6%[87.6 µM], IP6K1 inhibitor 13, SNCA viab count 2%[87.6 µM] and KDM5B inh inconclusive.
O=[S+]1([O-])NC2(CCN(Cc3cccnc3)C2)COc2ccncc21 (configuration not stated) was read as SNCA expr inh -12%, IP6K1 inhibitor 2, SNCA viab count 3% and KDM5B inh inactive.
Screening Cc1ccccc1-c1ccc2n(c1=O)C[C@H]1C[C@@H]2CN(C(=O)c2cnccn2)C1 returned SNCA expr inh 13%[87.6 µM], IP6K1 inhibitor 2, SNCA viab count 4%[87.6 µM] and KDM5B inh inactive.
O=C(O)C1=NOC2CN(Cc3cccnc3)CC12 (configuration not stated) was read as SNCA expr inh 13%[87.6 µM], IP6K1 inhibitor 2, SNCA viab count -4%[87.6 µM] and KDM5B inh 40µM*.
`COc1cccn(CC(=O)N2CCN(C)C3(CCNCC3)C2)c1=O` gave SNCA expr inh -12%, IP6K1 inhibitor 7, SNCA viab count 2% and KDM5B inh 13µM*.
For C/C=C(\C)C(=O)O[C@@H]1[C@@H](C)[C@]2(O)C3C=C(C)C(=O)[C@@]3(O)CC(CO)=C[C@H]2C2C(C)(C)[C@@]21OC(=O)C(C)CC (some centres not stated) the results were IP6K1 inhibitor -3 and SNCA viab count -18%[23.9 µM].
COc1cc2c(cc1CCc1ccccc1)N([S+](=O)([O-])c1ccc3c(c1)CCO3)CC21CCN(C(C)=O)CC1 was read as SNCA expr inh inconclusive, IP6K1 inhibitor -4, SNCA viab count -9% and KDM5B inh 28µM*.
`O=C1CO[C@H]2CN(Cc3ncc[nH]3)C[C@H]2N1Cc1ccncc1` gave SNCA expr inh -6%[87.6 µM], IP6K1 inhibitor 4, SNCA viab count 6%[87.6 µM] and KDM5B inh 35µM*.
FC(F)(F)CN1C2CCC1CN(c1cnc3ccccc3c1)C2 was read as SNCA expr inh 3%, IP6K1 inhibitor 4, SNCA viab count -5% and KDM5B inh 100µM*.
`CCOC(=O)[C@@H]1[C@H]2c3ccccc3N(CCOC)C(=O)[C@H]2N(C(=O)CC(C)C)[C@@H]1c1ccccc1` gave IP6K1 inhibitor 2.
O=C1CO[C@H]2CN(Cc3ccco3)C[C@H]2N1Cc1cccnc1 was read as SNCA expr inh 10%[87.6 µM], IP6K1 inhibitor -3, SNCA viab count -3%[87.6 µM] and KDM5B inh inactive.
Screening COc1cccc(N2CC3CCC(C2)N3CC(F)(F)F)n1 returned SNCA expr inh -3%, IP6K1 inhibitor 5, SNCA viab count -6% and KDM5B inh 100µM*.
`CSCC(=O)N1C[C@@H]2C[C@H](C1)c1ccc(-c3ccccc3CN(C)C)c(=O)n1C2` gave SNCA expr inh -25%[87.6 µM], IP6K1 inhibitor 10, SNCA viab count -1%[87.6 µM] and KDM5B inh 32µM*.
`O=C(C1CCCCC1)N1C[C@@H]2C[C@H](C1)c1ccc(-c3cccc(C(F)(F)F)c3)c(=O)n1C2` gave SNCA expr inh 0%, IP6K1 inhibitor 14, SNCA viab count -11% and KDM5B inh 32µM*.
Screening COc1nc2ccccc2cc1CN1CCC2(C1)CN(C)C(=O)O2 (configuration not stated) returned SNCA expr inh -40%, IP6K1 inhibitor -11, SNCA viab count -21% and KDM5B inh inconclusive.
`O=C1CO[C@H]2CN(Cc3ncc[nH]3)C[C@H]2N1Cc1cccnc1` gave SNCA expr inh -23%[87.6 µM], IP6K1 inhibitor -4, SNCA viab count 4%[87.6 µM] and KDM5B inh 25µM*.
For O=C(C1CCCCC1)N1C[C@@H]2C[C@H](C1)c1ccc(C3CCCCC3)c(=O)n1C2 the results were SNCA expr inh -3%[87.6 µM], IP6K1 inhibitor 11, SNCA viab count 1%[87.6 µM] and KDM5B inh inconclusive.
Screening O=C(c1cnccn1)N1C[C@@H]2C[C@H](C1)c1ccc(-c3cccc(C(F)(F)F)c3)c(=O)n1C2 returned SNCA expr inh -5%, IP6K1 inhibitor 24, SNCA viab count 0% and KDM5B inh 18µM*.
For O=C(Cc1ccc(Cl)nc1)N1CCN(CCCn2nc3n(c2=O)CCCC3)CC1 the results were IP6K1 inhibitor -3.
N#Cc1ccc(NC(=O)CSc2ccc3c(c2)OCCCO3)cc1Cl was read as KDM5B inh inactive.
CCOC(=O)[C@H]1CN(C(=O)Cc2ccc(OC)cc2)[C@]2(C)C(=O)N(CC3CC3)c3ccccc3[C@H]12 was read as SNCA expr inh -27%[25.6 µM], IP6K1 inhibitor 4 and SNCA viab count inconclusive.
For CSCC(=O)N1C[C@@H]2C[C@H](C1)c1ccc(-c3cccc(C(F)(F)F)c3)c(=O)n1C2 the results were SNCA expr inh -6%[87.6 µM], IP6K1 inhibitor 9, SNCA viab count -10%[87.6 µM] and KDM5B inh 35µM*.
NNCc1cccnc1 was read as KDM5B inh inactive.
COCCC(=O)Nc1ccc2n(c1=O)C[C@H]1C[C@@H]2CN(CCCc2ccccc2)C1 was read as SNCA expr inh -19%[87.6 µM], IP6K1 inhibitor -2, SNCA viab count 2%[87.6 µM] and KDM5B inh 32µM*.
O=C(c1ccccc1)N1C[C@@H]2C[C@H](C1)c1c(/C=C/c3ccc(Cl)cc3)ccc(=O)n1C2 was read as SNCA expr inh -26%[87.6 µM], IP6K1 inhibitor -3, SNCA viab count -12%[87.6 µM] and KDM5B inh 35µM*.
For Cn1nc2n(c1=O)CCC(NC(=O)c1nn(C)c3ccccc13)CC2 (configuration not stated) the results were SNCA expr inh -24%, IP6K1 inhibitor -12, SNCA viab count 10% and KDM5B inh 18µM*.
For O=C(O)CCCC(=O)N1C[C@@H]2C[C@H](C1)c1ccc(-c3ccc(Cl)cc3)c(=O)n1C2 the results were SNCA expr inh -5%[87.6 µM], IP6K1 inhibitor -3, SNCA viab count 4%[87.6 µM] and KDM5B inh 40µM*.
For O=[S+]1([O-])NC2(CCN(Cc3ccncc3)C2)COc2ccncc21 (configuration not stated) the results were SNCA expr inh 4%, IP6K1 inhibitor 2, SNCA viab count -1% and KDM5B inh 40µM*.
`CCOC(=O)[C@H]1CN(C(=O)c2ccccc2)[C@]2(C)C(=O)N(CC3CC3)c3ccccc3[C@H]12` gave SNCA expr inh -5%[25.6 µM], IP6K1 inhibitor 9 and SNCA viab count -7%[23.9 µM].
For CCOC(=O)[C@H]1CN(C(=O)OCc2ccccc2)[C@]2(C)C(=O)Nc3ccccc3[C@H]12 the results were SNCA expr inh 19%[25.6 µM], IP6K1 inhibitor 10 and SNCA viab count -10%[23.9 µM].
`O=C(Cc1cccc(Cl)c1)N1CCN(Cc2ccccc2-c2ccccc2F)CC1` gave SNCA expr inh -13%, IP6K1 inhibitor 4 and SNCA viab count 1%[12.5 µM].
For COc1ccc(CC(=O)N2CCN(Cc3ccccc3-c3ccccc3F)CC2)cc1 the results were SNCA expr inh 10%, IP6K1 inhibitor 1 and SNCA viab count 0%[12.5 µM].
`O=C(Nc1ccccc1)Nc1ccc2n(c1=O)C[C@H]1C[C@@H]2CN(C(=O)c2ccccc2)C1` gave SNCA expr inh 77%[87.6 µM], IP6K1 inhibitor -2, SNCA viab count -10%[87.6 µM] and KDM5B inh inconclusive.
